Results filed as inconclusive are left out. Active and inactive are the calls of the source. Calls follow the shape of the dose curve; as a rule, active = well fitted curve in either direction with a large enough effect (not every such curve was filed as active); inconclusive = small, poorly fitted or top-dose-only effect, or another doubt; inactive = flat fitted curve, though single readings scatter.

The nature of the experiment: NFAT Signaling Pathway (AID 444).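 Also: carbachol stimulus at about its EC50 of 1 µM final.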 The note with it: Jurkat NFAT-bla M1, carbachol, beta-lactamase ratio, 5 h; series mostly up to 17.2 µM. A digest of the protocol: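 Jurkat cells with NFAT-driven β-lactamase reporter and co-expressed M1 receptor, stimulated with carbachol (final 1 uM, ~EC50), compound titration, 5 h at 37 °C. CCF4 loaded 1 h at RT; 460/530 nm ratio gave %activity and AC50.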
With `O=S(=O)(O)c1ccc2cc(N=Nc3cc(S(=O)(=O)O)c4cccnc4c3O)ccc2c1`, the result was inactive. Turning to `NC(=O)c1nnn(Cc2cc(Cl)c(C(=O)c3ccc(Cl)cc3)c(Cl)c2)c1N`, the result was inactive.

In the case of `C=C1c2cccc(O)c2C(O)=C2C(=O)[C@@]3(O)C(O)=C(C(N)=O)C(=O)[C@@H](N(C)C)[C@@H]3[C@@H](O)[C@H]12`, the outcome was inactive. The value for `CN[C@H]1[C@@H](O[C@@H]2[C@H](O[C@@H]3[C@@H](O)[C@@H](O)[C@@H](N=C(N)N)[C@@H](O)[C@@H]3N=C(N)N)O[C@H](C)[C@@]2(O)C=O)O[C@@H](CO)[C@@H](O)[C@H]1O` was “inactive”; that for `NCC1CCC(C(=O)O)CC1` (stereo not drawn) was “inactive”. As for `NS(=O)(=O)c1cc(Cl)c(Cl)c(S(N)(=O)=O)c1`, the outcome was inactive. To `Cc1cc2nc3c(=O)[nH]c(=O)nc-3n(CC(O)C(O)C(O)CO)c2cc1C` (stereo not drawn) belongs “inactive”; to `CN(C)c1ccccc1CN1CCCN(Cc2ccccc2N(C)C)C1c1ccncc1`, “inactive”.
